The results in this text go back to PubChem BioAssay (NCI).

The panel holds about 83,000 compounds, 20% with a hit somewhere; the sample as a whole holds those more often.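 How to read the values: 0–100, growth inhibition (40 = 60% inhibited); 0, no net growth; -100 to 0, cell death (-40 = 40% of starting cells died; -100 = all dead).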 The source made the active and inactive calls. The calls were made as follows: active = growth percent below 10; inactive = the rest.

The experiment relates to HL-60(TB) leukemia. As to the kind of experiment: NCI-60 one-dose screen, 48 h (100 = growth as untreated, 0 = no growth, -100 = all killed). The following applies: 10 µM unless noted.
Consider `COc1ccc(-c2cc(=O)[nH]c3c(OC)c4ccccc4c(OC)c23)cc1`, for which the growth is -19.8% (active).

As to `CC[N+]1(CC)CC[N+]2(CCCC(C)CC2)CC1` (configuration not stated), the growth was 101% (inactive).

With `O=C(Nc1ccc(-n2ccc3c(NC(=O)c4ccccc4)ncnc32)cc1)c1ccc(Cl)c(C(F)(F)F)c1`, the growth is 34.6% (inactive).

`CC(=O)OCC1CCC(COC(C)=O)CC1` (configuration not stated): the growth is 85.5% (inactive).

For `CCc1c2c(nc3ccc(OCc4ccc(B(O)O)cc4)cc13)-c1cc3c(c(=O)n1C2)COC(=O)[C@]3(O)CC`, the growth is -40.8% (active).

With `Cc1oc2c(c1C(=O)N1CC[C@@H](N)C1)C(=O)c1c(c(O)c3ccccc3c1O)C2=O`, the growth is -22.8% (active).

As for `CCOC(=O)c1cc(C(=O)c2cc(OC)c(OC)c(OC)c2)n2c1ccc1ccccc12`, the growth is -12.9% (active).

Regarding `C=CCn1c(SCC(=O)Nc2ccc(C(=O)/C=C/c3ccc(Cl)cc3)cc2)nnc1-c1ccccc1`, the growth was 80.9% (inactive).

`O=C(O)c1ccccc1NCc1ccco1`: the growth was 102% (inactive).

With `CS(=O)(=O)Nc1cc(-c2ccc3ncnc(Nc4ccc5[nH]ncc5c4)c3c2)cnc1Cl`, the growth is 55.5% (inactive).

For `N#Cc1c2ccccc2c2n1-c1ccccc1OC(c1ccccc1)C2=O` (configuration not stated), the growth is 43.4% (inactive).

For `Cc1cccc(-c2cc(O)c(C(=O)N3CCOCC3)s2)c1`, the growth is 24.5% (inactive).

For `Cc1ccc(Cc2c(C=O)nc(N)[nH]c2=O)c2ccccc12`, the growth is 36.1% (inactive).

For the compound `COc1cccc(OCC(O)CN2CCN(c3ccccc3)CC2)c1` (configuration not stated), the growth is 78.7% (inactive).

For `Cc1c(Cl)cc(Cl)c(N)c1Cl`, the growth is 102% (inactive).

Consider `NC(CSC(c1ccccc1)(c1ccccc1)c1ccc(F)cc1)C(=O)O` (configuration not stated), for which the growth was -39.2% (active).

Turning to `Clc1ccc(N2N=C(c3cccc(Nc4ccncc4)c3)CC2c2ccc3c(c2)OCO3)cc1` (configuration not stated), the growth is 22.5% (inactive).

Turning to `COC(=O)/C=C1\SC(=Nc2cccc(Cl)c2)N(CCc2c[nH]c3ccccc23)C1=O`, the growth was -37.1% (active).

Regarding `COc1cccc(/C=C2\Oc3cc(OCCCN4CCCC4)ccc3C2=O)c1`, the growth is 81% (inactive).

As for `CCNc1nnc(COc2ccc(CNC(=O)CCCC/C=C/C(C)C)cc2OC)o1`, the growth was 98.4% (inactive).

Turning to `Cc1cc(C)nc(NC(N)=NCCc2ccccc2)n1`, the growth was 56.9% (inactive).

Take `COc1ccc2c(c1)C(c1cc(OC)c3c(c1)OCO3)C1=C(COC1=O)N2` (configuration not stated): the growth was 4.04% (active).

As for `O=c1[nH]c(-c2ccccn2)nc2sc3c(c12)CCCCC3`, the growth was 21.8% (inactive).

As for `CCOC(=O)C1=NN(c2ccccc2)C(=O)/C1=C\N1C(=O)/C(=C/c2cccc(O)c2)SC1=S`, the growth was 93.2% (inactive).

With `OCCS`, the growth was 98.4% (inactive).

Take `Cc1ccc(-n2nc3c(c(C#N)c2=O)CC(c2ccccc2Cl)C([N+](=O)[O-])=C3O)cc1` (configuration not stated): the growth was 96% (inactive).

`COc1cc(C=C2C(=O)N(C)C(=O)N(C)C2=O)cc(CN2CCCCC2)c1O`: the growth is 96.3% (inactive).
